Most compounds without a hit are left out; they make up all but 1.1% or so of the library.
LAP4-GFP MLPCN: modulators of LAP4-GFP expression in yeast, primary screen, S. cerevisiae, multiplex flow cytometry, MLPCN library; GFP response vs DMSO, % at 10 µM; 320,000 compounds, 0.34% hits; AID 2023, 2009; 3 h; median GFP as percent of DMSO wells;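 active = GFP response vs DMSO above a set limit, about the screen mean plus 3 SD, cut at about 150% in these data; inconclusive = under 70 cell events counted for the yeast strain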
CIT2 TOR yeast: modulators of CIT2-GFP expression in yeast, primary screen, S. cerevisiae, GFP fusion, multiplex flow cytometry, MLPCN library; S. cerevisiae CIT2-GFP strain, 3 h; 100 means same as DMSO wells; AID 2029, 2009; 320,000 compounds, 0.065% hits; GFP response vs DMSO, % at 10 µM;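 active = GFP response relative to DMSO above a set limit, near the screen mean plus 3 SD, cut at about 150% in these data; inconclusive = Fewer than 70 cells measured for a yeast strain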;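 also: ratio of well median GFP fluorescence to mean of DMSO wells on the plate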
AGP1 TOR yeast: modulators of AGP1-GFP expression in yeast TOR pathway, primary screen, cell-based, multiplex flow cytometry, S. cerevisiae, MLPCN library | 3 h; GFP as percent of DMSO wells | GFP response vs DMSO, % at 10 µM | 320,000 compounds, 0.02% hits;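 active = GFP response relative to DMSO above a set limit, near screen average plus 3 SD, cut at about 150% in these data; inconclusive = fewer than 70 cells counted for the yeast strain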;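 also: median GFP channel fluorescence of the gated AGP1 strain per well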
MEP2 TOR yeast: modulators of MEP2-GFP levels in yeast, primary screen, S. cerevisiae, multiplex flow cytometry, MLPCN library; S. cerevisiae MEP2-GFP strain, 3 h; 100% = DMSO control level; GFP response vs DMSO, % at 10 µM; AID 2016, 2009; 330,000 compounds, 0.51% hits;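 active = GFP response versus DMSO above a set limit, roughly screen mean plus 3 SD, cut at about 180% in these data; inconclusive = fewer than 70 cells counted for a yeast strain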;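 also: median GFP fluorescence of the barcode-gated MEP2-GFP cells per well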
RPL19A TOR yeast: RPL19A-GFP expression modulators in yeast, primary screen, cell-based, S. cerevisiae, multiplex flow cytometry, MLPCN; 330,000 compounds, 0.3% hits; percent response vs DMSO, % at 10 µM; S. cerevisiae RPL19A-GFP strain, 3 h; stronger effect = lower value;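 active = percent response vs DMSO below 50%; inconclusive = fewer than 70 events counted for the yeast strain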;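 also: median channel GFP fluorescence of the barcoded RPL19A-GFP strain; ratio of sample median GFP to plate DMSO average so 100% = DMSO; lower means less RPL19A-GFP as with rapamycin TOR inhibition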
VLA-4 inh: inhibition in human VLA-4 binding assay, primary screen, VLA-4 allosteric modulator project, MLPCN library, flow cytometry, VLA-4 expressing cells; 330,000 compounds, 0.2% hits; ligand binding flow cytometry; inhibition, % (about 7 µM as worked out from the volumes in the protocol); in the data active = inhibition above about 50%
Target sequence (P13612 whole entry, looked up): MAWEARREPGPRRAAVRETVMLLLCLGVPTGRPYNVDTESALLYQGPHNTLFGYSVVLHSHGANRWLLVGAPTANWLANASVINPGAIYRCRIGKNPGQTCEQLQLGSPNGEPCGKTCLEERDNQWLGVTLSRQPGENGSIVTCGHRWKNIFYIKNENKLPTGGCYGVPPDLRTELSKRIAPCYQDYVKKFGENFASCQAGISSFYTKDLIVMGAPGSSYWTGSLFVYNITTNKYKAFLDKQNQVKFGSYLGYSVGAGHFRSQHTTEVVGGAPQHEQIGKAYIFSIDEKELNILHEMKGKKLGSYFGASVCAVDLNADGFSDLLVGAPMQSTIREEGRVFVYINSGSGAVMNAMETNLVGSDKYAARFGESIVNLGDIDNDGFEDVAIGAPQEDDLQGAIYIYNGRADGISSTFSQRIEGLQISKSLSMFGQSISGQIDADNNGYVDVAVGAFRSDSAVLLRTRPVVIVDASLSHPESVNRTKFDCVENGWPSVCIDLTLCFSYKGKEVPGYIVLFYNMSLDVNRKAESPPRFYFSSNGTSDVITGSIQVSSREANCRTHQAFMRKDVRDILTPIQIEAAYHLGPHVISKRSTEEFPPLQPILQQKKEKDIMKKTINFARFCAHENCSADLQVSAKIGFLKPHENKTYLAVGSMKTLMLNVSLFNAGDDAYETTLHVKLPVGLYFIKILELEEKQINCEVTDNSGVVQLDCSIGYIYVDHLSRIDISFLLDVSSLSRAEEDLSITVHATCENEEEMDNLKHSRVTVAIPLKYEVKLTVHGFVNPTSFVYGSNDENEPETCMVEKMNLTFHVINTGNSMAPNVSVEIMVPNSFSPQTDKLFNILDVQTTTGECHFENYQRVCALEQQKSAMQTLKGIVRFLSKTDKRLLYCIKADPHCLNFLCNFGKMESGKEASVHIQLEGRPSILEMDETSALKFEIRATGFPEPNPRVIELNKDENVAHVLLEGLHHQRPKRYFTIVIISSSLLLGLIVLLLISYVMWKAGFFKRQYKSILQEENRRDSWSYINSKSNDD
VLA-4 mod pick: retest of VLA-4 allosteric modulators, confirmation, cell-based, cherry-picked plates, U937, HUTS-21 LIBS antibody. 1,300 compounds, 2% hits. shares compounds with VLA-4 inh. U937 cells, HUTS-21 LIBS mAb binding, flow cytometry; LDV ligand present at threefold Kd. inhibition, % at 6.7 µM; in the data active = inhibition above about 40%;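 also: 0% = ligand without compound and 100% = no ligand background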
Numbers without * were called inactive; ? = inconclusive; nt = not tested or not shown; [ ] = remark or other dose.

SMILES	LAP4-GFP MLPCN	CIT2 TOR yeast	AGP1 TOR yeast	MEP2 TOR yeast	RPL19A TOR yeast	VLA-4 inh	VLA-4 mod pick
CCN1CCCC1CNC(=O)C(=O)NC1CC1 (configuration not stated)	97	104	102	105	106	46	-2
N=c1c(C(=O)NCc2ccc3c(c2)OCO3)cc2c(=O)n3ccccc3nc2n1CC1CCCO1 (configuration not stated)	92	102	96	101	97	-3	nt
O=C(c1ccccc1)N1CCN(C(=O)c2ccc([N+](=O)[O-])cc2)CC1	101	100	106	103	104	42	-2
CN(C)/C(=C\C(=O)c1ccccc1)C(=O)c1ccccc1	nt	nt	nt	nt	nt	nt	-8
CNC(=O)c1c(O)c2cccc3c2n(c1=O)CCC3	89	92	88	96	101	-12	nt
O=C(CCNS(=O)(=O)c1ccc2nsnc2c1)N1CCN(c2ccncc2)CC1	97	91	95	97	95	11	nt
CCc1c(C)c2ccc(OC(C)C(=O)NC(Cc3c[nH]c4ccc(O)cc34)C(=O)O)c(C)c2oc1=O (configuration not stated)	101	104	103	100	100	52*	11
O=C(NCCCN1CCCC1=O)Nc1ccccc1F	85	90	95	87	97	8	nt
O=C(COC(=O)c1cccc(Br)c1)NCC1CCCO1 (configuration not stated)	99	98	98	97	95	13	nt
CCc1cccc(CC)c1N1C(=O)c2cc(N3CCOCC3)c([N+](=O)[O-])cc2C1=O	118	110	112	106	116	-14	nt
Cc1cccc(C)c1NC(=O)CN(C)C(=O)c1cccc(NS(=O)(=O)c2ccccc2)c1	101	102	106	100	99	6	nt
CC(C)CC1NC(=O)N(CC(=O)Nc2cc(F)ccc2F)C1=O (configuration not stated)	88	89	93	95	96	14	nt
Cc1cc(=O)oc2cc(OC(C)C(=O)NC3(C#N)CCCCC3)ccc12 (configuration not stated)	95	98	98	98	95	7	nt
CCn1ccnc1CN(C)Cc1cn(C)nc1-c1ccccc1F	90	104	99	102	104	43	-4
C=CCNc1ncnc2c1[nH]c1ccc(C)cc12	96	93	93	99	96	22	nt
Cc1ccc(NC(=O)Nc2c(Cl)cccc2Cl)cn1	nt	84	85	96	87	-4	0
Cc1ccc2c(C)c(C(=O)Nc3c(C)n(C)n(-c4ccccc4)c3=O)oc2c1	100	104	99	103	99	9	-10
CC(C)c1ccc(NC2CCCN(C(=O)C3=NN(C)C(=O)CC3)C2)cc1 (configuration not stated)	98	104	102	110	104	11	nt
CCCOc1ncnc2c1[nH]c1ccc(OC)cc12	127	98	99	98	94	4	6
CCc1cc2c(=O)n3c(nc2s1)-c1[nH]c2ccc(OC)cc2c1CC3	96	93	96	102	100	45	-9
Cc1cccc(OCC(=O)NCCCNC(=O)c2cnccn2)c1	95	114	108	113	108	8	nt
Cc1cccc(C(=O)OCC(=O)N2CCCCCC2)c1C	104	110	108	105	103	-2	0
Nc1ccc(NS(=O)(=O)c2ccccc2)cc1	98	100	101	100	102	-7	11
COc1cccc(-c2cc(CC3(O)CCN(CCCc4ccccc4)CC3)on2)c1	90	102	99	103	101	-6	nt
Nc1ccc(CCNc2ncnc3c2ncn3[C@@H]2O[C@H](CO)[C@@H](O)[C@H]2O)cc1	100	74	79	96	99	18	6
SMILES	LAP4-GFP MLPCN	CIT2 TOR yeast	AGP1 TOR yeast	MEP2 TOR yeast	RPL19A TOR yeast	VLA-4 inh	VLA-4 mod pick
CCCCOc1ncnc2c1[nH]c1ccc(C)cc12	126	103	100	100	98	-10	6
COc1ccc(/[N+]([O-])=C/c2ccoc2)cc1	101	102	97	99	94	3	nt
Cc1ccc(C)c(N2C(=N)S/C(=C\c3ccc(-c4ccccc4C(=O)O)o3)C2=O)c1	110	103	102	108	99	-3	nt
CCN(CC(=O)NCc1ccc(Cl)cc1)S(=O)(=O)c1ccc(F)cc1	101	95	100	102	99	-4	12
C=C1CC(C(=O)N/N=C/c2ccccc2)C1	nt	nt	nt	nt	nt	42	-22
CCc1ccc(OCc2nnc(SCC(=O)Nc3cccc(C(=O)N4CCOCC4)c3)o2)cc1	92	102	100	103	104	43	5
CC1CC(C)CN(C(=O)COC(=O)c2ccc3c(c2)OCCO3)C1 (configuration not stated)	113	103	106	106	111	0	nt
CC(=O)c1cccc(NC(=O)COc2ccccc2)c1	106	103	95	106	102	-3	nt
Cc1c(NC(=O)CCC2CCCCC2)c(=O)n(-c2ccccc2)n1C	99	103	99	100	97	15	7
CC1=NN(c2ccc(C)cc2)C(=O)/C1=C\C=C\c1ccccc1	93	96	100	101	101	18	nt
O=C(CSc1nnc(-c2ccccc2Cl)o1)Oc1ccc(Br)cc1	107	87	99	94	90	91*	9
Cc1cccc(OCCC(=O)Nc2ccc(N3CCOCC3)cc2N2CCOCC2)c1	94	95	96	97	95	50*	3
CCCOc1ncnc2c1[nH]c1ccccc12	114	86	87	91	87	2	nt
CC(C)Oc1ccccc1/C=N/Nc1ccccc1[N+](=O)[O-]	115	102	108	109	110	-2	nt

Screening data from PubChem BioAssay.
